Each structure is given as a SMILES string. Activity calls are given as the source filed them.

The test system of assay [1] is Plasmodium falciparum Sir2 (PF13_0152, Sir2A). The assay is described as follows: Plasmodium falciparum Sir2A binding compounds – biochemical, small-molecule microarray, 635 nm fluorescence, primary screen (AID 1098).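 Further: score merges spot fluorescence intensity with its signal-to-noise ratio.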 Conditions: fluorescence 635 nm, higher = more signal.
The nature of assay [2]: probe aDKK1 binding to arrayed compounds – biochemical, biotinylated probe, 635/667 nm fluorescence, primary screen (AID 1099).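 Further: score merges 667nm spot fluorescence with signal to noise across triplicate slides.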 Conditions: small-molecule microarray, higher = more signal.
Assay [3] can be described thus: probe aCHRDL2 binding to arrayed compounds – biochemical, biotinylated probe, 635/667 nm fluorescence, primary screen (AID 1100). To be noted: small-molecule microarray, higher = more signal.
A short description of assay [4]: change in splice reporter luminescence, either direction, cell-based, HEK293, spliceosome inhibition project, primary screen (AID 1101).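 Further: HEK293 cells carrying a splicing-competent luciferase reporter gene; test concentration not given here.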 Conditions: HEK293 splicing luciferase reporter, 24 h, higher = more signal, called active from +8 up or from −8 down. (Reporter assays use an easily measured gene product as a stand-in for the process of interest.)
In assay [5] the target is Fibroblast growth factor 10 (Homo sapiens) (UniProt O15520). The assay is described as follows: compounds binding fibroblast growth factor 10 – biochemical, small-molecule microarray, 635 nm fluorescence, primary screen (AID 1102). Conditions: FGF10 binding, fluorescence 635 nm, higher = more signal.
The test system of assay [6] is glycogen synthase kinase-3 (GSK3A per assay name; protocol says GSK3B). The experiment in a line: compounds binding glycogen synthase kinase-3 – biochemical, small-molecule microarray, 635 nm fluorescence, GSK3A, primary screen (AID 1103). Further: the record names both GSK3A and GSK3B. To be noted: fluorescence 635 nm, higher = more signal.
Assay [7] deals with Epidermal growth factor receptor (Homo sapiens) (UniProt P00533). The assay is described as follows: compounds binding epidermal growth factor receptor – biochemical, small-molecule microarray, 635 nm fluorescence, primary screen (AID 1104).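 Further: score merges 667 nm emission intensity with spot signal to noise over triplicate slides.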 To be noted: EGFR binding, higher = more signal.
Assay [8] concerns the target Follistatin-related protein 3 (Homo sapiens) (UniProt O95633). The experiment in a line: compounds binding follistatin-related protein 3 – biochemical, small-molecule microarray, 635 nm fluorescence, primary screen (AID 1105).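 Further: score merges emission near 667 nm and signal to noise per printed spot across three slides.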 Conditions: FSTL3 binding, higher = more signal.
For assay [9], the target named is Dickkopf-related protein 1 (Homo sapiens) (UniProt O94907). The assay is described as follows: small molecules binding DKK1 protein – biochemical, small-molecule microarray, 635 nm fluorescence scan, primary screen (AID 1106).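 Further: score merges emission near 667 nm with signal to noise over three replicate slides.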 To be noted: higher = more signal.
Assay [10] concerns Inhibin beta A chain (activin A). The experiment in a line: small molecules binding activin A – biochemical, small-molecule microarray, 635 nm fluorescence scan, primary screen (AID 1107).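 Further: mouse activin A protein probed at 4.33 µg/mL on printed slides; score merges bound-protein fluorescence near 667 nm with spot signal-to-noise.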 Conditions: INHBA, higher = more signal.
The test system of assay [11] is Human papillomavirus type 1a protein E7 (residues 44-93). The experiment in a line: small molecules binding HPV E7 44-93 – biochemical, small-molecule microarray, residues 44-93, 635 nm fluorescence, primary screen (AID 1108).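 Further: E7 fragment applied at 1 µg/mL in TBST for 1 h at 4 C; score combines spot fluorescence with its signal to noise ratio.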 Conditions: fluorescence 635 nm, higher = more signal.
Assay [12] in a line: hepatitis C replication reporter changes, two-sided – Huh7 cells, luciferase reporter, HCV replication inhibitor project, primary screen (AID 1109).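 Further: huh7 hepatoma cells harbouring a luciferase neomycin HCV replicon reporter; luciferase luminescence as measure of HCV replicon replication; test concentration not given here.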 Conditions: Huh7 HCV replicon luciferase reporter, 48 h; higher = more signal.
Assay [13] concerns the target Left-right determination factor 2 (Homo sapiens) (UniProt O00292). The assay is described as follows: small molecules binding LEFTY2 protein – biochemical, small-molecule microarray, 635 nm fluorescence scan, primary screen (AID 1110). To be noted: higher = more signal.
For assay [14], the target named is Calmodulin-1 (Homo sapiens) (UniProt P0DP23). The experiment in a line: small molecules binding calmodulin-1 with EGTA – biochemical, small-molecule microarray, Cy5-labelled CALM1, profiling panel (AID 1111).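 Further: labelled calmodulin applied in Tris saline Tween buffer holding calcium plus EGTA and DTT.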 To be noted: Cy5-CALM1 binding fluorescence, higher = more signal.
The target is the same in assay [15]. The experiment in a line: small molecules binding Ca-loaded calmodulin-1 – biochemical, small-molecule microarray, Cy5-labelled CALM1, plus calcium, artefact control for SMM control-protein annotation, profiling panel (AID 1112).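 Further: score merges spot fluorescence with signal to noise from triplicate slides.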 Conditions: Cy5-CALM1 binding fluorescence, higher = more signal.
Assay [16] in a line: probe aWnt5a binding to arrayed compounds – biochemical, biotinylated probe, 635/667 nm fluorescence, primary screen (AID 1113).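 Further: score merges 667 nm fluorescence intensity with signal-to-noise per printed feature.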 Conditions: small-molecule microarray, higher = more signal.
A short description of assay [17]: probe aShh binding to arrayed compounds – biochemical, biotinylated probe, 635/667 nm fluorescence, primary screen (AID 1114).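 Further: probe is biotin-labelled aShh protein from a stem cell growth factor screen; measures binding of labelled protein to compounds printed on the slide; score merges feature fluorescence at 667 nm with signal-to-noise.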 Conditions: small-molecule microarray, higher = more signal.
The nature of assay [18]: probe aNog binding to arrayed compounds – biochemical, biotinylated probe, 635/667 nm fluorescence, primary screen (AID 1115).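 Further: probe is biotinylated aNog protein used at 0.15 µg/mL for 1 h at 4 C; z-score combines 667 nm fluorescence of each spot with its signal to noise.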 To be noted: small-molecule microarray, higher = more signal.
Assay [19] deals with Torsin-1A-interacting protein 1 (Homo sapiens) (UniProt Q5JTV8). The assay is described as follows: compound microarray binding of lysate hLAP1 – cell lysate, small-molecule microarray, COS7 lysate, 635/667 nm fluorescence, primary screen (AID 1116). To be noted: 635 nm fluorescence, higher = more signal.
The target in assay [20] is Alpha-bungarotoxin (Bungarus multicinctus) (UniProt P60615). The experiment in a line: compounds binding labelled alpha-BTX control protein – biochemical, small-molecule microarray, Alexa647 label, 635/667 nm fluorescence, artefact control for SMM control protein annotation, profiling panel (AID 1117). To be noted: alpha-BTX-A647 binding fluorescence, higher = more signal.
Sequence of Alpha-bungarotoxin (Bungarus multicinctus) (P60615 whole entry, looked up): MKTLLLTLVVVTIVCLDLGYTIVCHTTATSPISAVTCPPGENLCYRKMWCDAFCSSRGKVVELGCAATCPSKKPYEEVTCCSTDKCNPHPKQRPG

Sequence of Follistatin-related protein 3 (Homo sapiens) (O95633 whole entry, looked up): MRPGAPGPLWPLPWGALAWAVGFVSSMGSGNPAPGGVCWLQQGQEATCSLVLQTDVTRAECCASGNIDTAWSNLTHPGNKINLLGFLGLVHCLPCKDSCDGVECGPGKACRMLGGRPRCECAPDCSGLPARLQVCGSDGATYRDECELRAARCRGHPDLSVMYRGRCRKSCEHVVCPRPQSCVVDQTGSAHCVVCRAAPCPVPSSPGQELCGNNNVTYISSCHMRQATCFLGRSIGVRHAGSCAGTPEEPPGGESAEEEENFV
Sequence of Left-right determination factor 2 (Homo sapiens) (O00292 whole entry, looked up): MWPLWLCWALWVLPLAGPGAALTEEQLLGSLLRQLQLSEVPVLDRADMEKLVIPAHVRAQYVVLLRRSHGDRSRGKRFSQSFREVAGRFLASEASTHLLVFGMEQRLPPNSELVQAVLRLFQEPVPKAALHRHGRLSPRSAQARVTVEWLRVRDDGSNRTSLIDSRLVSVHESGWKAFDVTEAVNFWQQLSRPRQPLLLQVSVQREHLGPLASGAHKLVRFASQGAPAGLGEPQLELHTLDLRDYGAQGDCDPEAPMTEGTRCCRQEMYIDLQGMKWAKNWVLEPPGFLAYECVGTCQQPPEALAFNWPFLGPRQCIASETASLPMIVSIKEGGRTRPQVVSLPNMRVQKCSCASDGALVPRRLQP
Sequence of Fibroblast growth factor 10 (Homo sapiens) (O15520 whole entry, looked up): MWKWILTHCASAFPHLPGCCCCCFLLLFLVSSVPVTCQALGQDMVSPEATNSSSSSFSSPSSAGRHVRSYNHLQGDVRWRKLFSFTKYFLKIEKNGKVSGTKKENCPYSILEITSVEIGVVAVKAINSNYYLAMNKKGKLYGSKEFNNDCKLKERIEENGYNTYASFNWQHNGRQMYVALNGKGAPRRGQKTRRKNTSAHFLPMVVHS
Sequence of Torsin-1A-interacting protein 1 (Homo sapiens) (Q5JTV8 whole entry, looked up): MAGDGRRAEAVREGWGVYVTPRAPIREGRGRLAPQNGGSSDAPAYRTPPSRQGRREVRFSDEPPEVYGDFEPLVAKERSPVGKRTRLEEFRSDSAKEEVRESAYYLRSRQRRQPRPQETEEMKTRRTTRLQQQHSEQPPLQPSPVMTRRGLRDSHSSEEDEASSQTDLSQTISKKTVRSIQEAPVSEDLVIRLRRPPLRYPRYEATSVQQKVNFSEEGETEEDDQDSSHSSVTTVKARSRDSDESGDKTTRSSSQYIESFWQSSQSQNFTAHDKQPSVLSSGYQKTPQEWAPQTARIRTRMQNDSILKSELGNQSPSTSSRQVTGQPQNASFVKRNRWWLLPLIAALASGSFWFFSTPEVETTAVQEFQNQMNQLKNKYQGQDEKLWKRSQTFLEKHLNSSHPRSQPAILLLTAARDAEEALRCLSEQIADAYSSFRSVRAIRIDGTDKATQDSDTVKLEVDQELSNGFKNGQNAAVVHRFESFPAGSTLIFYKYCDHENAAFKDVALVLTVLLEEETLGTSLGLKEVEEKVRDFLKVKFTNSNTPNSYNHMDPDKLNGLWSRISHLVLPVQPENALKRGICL
Sequence of Dickkopf-related protein 1 (Homo sapiens) (O94907 whole entry, looked up): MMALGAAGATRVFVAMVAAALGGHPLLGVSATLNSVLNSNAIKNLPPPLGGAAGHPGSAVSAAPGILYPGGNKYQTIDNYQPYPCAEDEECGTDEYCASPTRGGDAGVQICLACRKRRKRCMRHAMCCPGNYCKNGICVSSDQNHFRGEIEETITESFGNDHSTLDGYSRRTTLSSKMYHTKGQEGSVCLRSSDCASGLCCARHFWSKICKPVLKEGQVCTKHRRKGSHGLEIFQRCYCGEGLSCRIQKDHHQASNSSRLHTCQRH
Sequence of Epidermal growth factor receptor (Homo sapiens) (P00533 whole entry, looked up): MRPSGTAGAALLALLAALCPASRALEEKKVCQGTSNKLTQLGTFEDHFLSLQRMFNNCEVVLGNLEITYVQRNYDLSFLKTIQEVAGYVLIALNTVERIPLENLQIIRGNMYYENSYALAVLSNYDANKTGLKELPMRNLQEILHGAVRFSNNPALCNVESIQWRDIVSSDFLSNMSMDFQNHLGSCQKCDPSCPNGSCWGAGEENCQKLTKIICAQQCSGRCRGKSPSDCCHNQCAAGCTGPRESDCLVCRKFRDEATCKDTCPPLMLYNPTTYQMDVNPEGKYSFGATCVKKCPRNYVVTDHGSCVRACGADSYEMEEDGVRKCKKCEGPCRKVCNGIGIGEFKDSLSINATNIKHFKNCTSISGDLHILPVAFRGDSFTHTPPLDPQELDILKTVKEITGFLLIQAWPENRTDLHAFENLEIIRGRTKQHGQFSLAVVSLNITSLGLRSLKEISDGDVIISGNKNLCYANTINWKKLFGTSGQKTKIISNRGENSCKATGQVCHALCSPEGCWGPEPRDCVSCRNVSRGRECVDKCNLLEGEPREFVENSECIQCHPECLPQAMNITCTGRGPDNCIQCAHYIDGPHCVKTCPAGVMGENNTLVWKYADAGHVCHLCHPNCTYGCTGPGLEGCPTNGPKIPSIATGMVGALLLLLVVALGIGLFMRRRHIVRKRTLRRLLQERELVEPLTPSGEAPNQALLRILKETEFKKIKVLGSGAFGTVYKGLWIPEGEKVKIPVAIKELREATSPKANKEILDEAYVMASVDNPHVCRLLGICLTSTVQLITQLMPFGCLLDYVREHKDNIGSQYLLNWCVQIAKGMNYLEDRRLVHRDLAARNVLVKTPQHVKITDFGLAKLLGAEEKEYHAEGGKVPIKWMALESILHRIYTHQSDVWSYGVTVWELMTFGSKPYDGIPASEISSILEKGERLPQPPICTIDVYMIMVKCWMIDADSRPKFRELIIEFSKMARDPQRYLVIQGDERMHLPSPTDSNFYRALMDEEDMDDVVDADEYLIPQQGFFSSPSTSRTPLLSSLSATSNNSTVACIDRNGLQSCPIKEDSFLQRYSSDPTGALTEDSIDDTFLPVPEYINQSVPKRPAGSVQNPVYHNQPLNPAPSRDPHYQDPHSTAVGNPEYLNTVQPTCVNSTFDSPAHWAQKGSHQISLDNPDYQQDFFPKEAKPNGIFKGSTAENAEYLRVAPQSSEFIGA

Take `COc1ccc(CCNC(=O)[C@@H]2c3ccccc3C(=O)N(c3ccc(C)cn3)[C@H]2c2ccc(CO)cc2)cc1`: the composite z-score in assay [1] was 1.73; in [2], 0.263; in assay [3] it was 1.19; in assay [5], -1.06; in assay [6] it was -0.37; in [7] it was -1.68. For the same compound, the composite z-score in [8] was -1.16; in assay [9], -2.4; in [10], -0.082; in assay [11] it was -0.618; in [13], -1.76; in assay [14] it was -0.822. The composite z-score was -0.796 in [15]; -0.242 in assay [16]; -0.367 in [17]; -0.266 in assay [18]; 3.04 in assay [19]; -0.955 in assay [20]. Moreover, the z-score in [4] was -0.403 (inactive); in assay [12], 0.267.

With `O=C1[C@H]2[C@H]3[C@H](O)[C@H](O)CC(=NOC[C@@H](O)COCc4ccco4)[C@H]3CC[C@H]2C(=O)N1C1CCCCC1`, the composite z-score in assay [1] was 0.508; in assay [2], -0.565; in assay [3], -1.6; in assay [5], 0.0351; in [6] it was 1.16; in assay [7] it was 0.623. The composite z-score in assay [8] was 0.499; in assay [9], 0.942; in assay [10], 1.31; in assay [11] it was -0.417; in [13], 1.05; in assay [14] it was -1.04. The composite z-score in assay [15] is -1.77; in assay [16] it was -0.104; in assay [17], -0.138; in assay [18], -0.402; in assay [19], -0.324; in assay [20], -0.32. Also, the figures for the z-score in assay [4] and in [12] were -1.13 (inactive) and -0.353, respectively.

As for `CO[C@@H]1COC(=O)CC=C[C@@H](C)[C@@H]2C=C[C@@H](O)[C@@H](COC(=O)CC=C[C@H]1C)O2`, the composite z-score in [1] is 0.661; in assay [2] it was -0.325; in [3] it was -1.08; in assay [5] it was 0.954; in assay [6], 0.524; in assay [7], 0.935. The composite z-score in [8] was 1.48; in assay [9], 0.804; in [10], 1.12; in assay [11], -0.438; in assay [13], 1.12; in [14] it was -1.24. In addition, the composite z-score was -2.11 in [15]; -0.252 in [16]; 0.0756 in [17]; -0.444 in assay [18]; -0.208 in [19]; -0.114 in assay [20]. Further, the z-score in assay [4] is -0.953 (inactive); in [12], 0.464.

Turning to `COC(=O)[C@H](C)NC(=O)[C@@H](C)CO`, the composite z-score in assay [1] is 0.241; in [2], 0.0939; in [3] it was -0.469; in [5], 0.572; in assay [6] it was 0.844; in assay [7], 0.499. Also, the composite z-score is 0.258 in [8]; 0.338 in [9]; -0.776 in assay [10]; 1.25 in [11]; 0.5 in [13]; 0.601 in assay [14]. Besides, the composite z-score in assay [15] is -0.369; in assay [16] it was -0.0445; in [17], -0.0035; in assay [18] it was 0.243; in assay [19], 0.924; in assay [20], 0.855. Moreover, the z-score is 0.364 (inactive) in assay [4] and -0.431 in [12].

As for `CC(CCC(=O)OC[C@H]1O[C@H](C#Cc2ccccc2)C=C[C@@H]1Oc1ccc(C)cc1)=NOC[C@@H](O)[C@H]1O[C@@H]2OC(C)(C)O[C@@H]2[C@H]1O`, the composite z-score was 0.373 in assay [1]; -0.339 in assay [2]; -0.505 in [3]; -0.369 in assay [5]; -0.579 in assay [6]; -1.03 in assay [7]. For the same compound, the composite z-score in [8] was -0.638; in assay [9], -0.335; in assay [10] it was 0.302; in [11], -0.263; in assay [13] it was -0.15; in assay [14] it was -0.873. Also, the composite z-score in assay [15] is 0.0923; in assay [16], -0.18; in assay [17], -0.439; in [18], -0.118; in [19] it was 0.416; in [20], -0.469. For the same compound, the z-score in [4] was 0.29 (inactive); in assay [12], -1.13.

These data come from PubChem BioAssay.
